Reference: PubChem BioAssay AID1030 (National Center for Advancing Translational Sciences (NCATS), 2008)
Screen size: about 220,000 compounds; about 16,000 (7.3%) were called active. Where a call stands in place of a potency, no number is given. Roughly 25% stayed inconclusive and do not appear here. Calls follow the shape of the dose curve; as a rule, active = well fitted inhibition curve with a large enough effect (not every such curve was filed as active); inconclusive = small, poorly fitted or top-dose-only effect, or another doubt; inactive = no such curve, though single readings can be large or run the other way. The sample as a whole holds a higher share of actives than the screen did. Square brackets hold non-standard residues; d marks the D form. Peptide text beside a SMILES is read from it. ξ: configuration not given here. ξM = CSCCC(N)C(=O)O

biological target: Aldehyde dehydrogenase 1A1 (Homo sapiens) (UniProt P00352); assay: qHTS Assay for Inhibitors of Aldehyde Dehydrogenase 1 (ALDH1A1); settings: Purified ALDH1A1, NADH fluorescence, propionaldehyde substrate; series mostly up to 75.3 µM
Sequence (P00352 whole entry, looked up): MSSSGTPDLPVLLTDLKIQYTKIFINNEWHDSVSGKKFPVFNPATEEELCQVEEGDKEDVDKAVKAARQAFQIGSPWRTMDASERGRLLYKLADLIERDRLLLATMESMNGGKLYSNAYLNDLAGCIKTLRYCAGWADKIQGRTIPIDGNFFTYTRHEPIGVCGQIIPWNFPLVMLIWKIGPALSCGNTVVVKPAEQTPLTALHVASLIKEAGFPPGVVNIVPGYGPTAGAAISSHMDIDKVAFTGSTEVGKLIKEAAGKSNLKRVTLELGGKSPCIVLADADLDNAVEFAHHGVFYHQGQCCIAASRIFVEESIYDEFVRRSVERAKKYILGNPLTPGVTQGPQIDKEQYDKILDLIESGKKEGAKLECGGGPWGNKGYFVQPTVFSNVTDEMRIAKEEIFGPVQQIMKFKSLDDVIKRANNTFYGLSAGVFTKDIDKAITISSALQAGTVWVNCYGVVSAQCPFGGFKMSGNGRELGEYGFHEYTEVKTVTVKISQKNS
Potency is read from the fitted curve at half-maximal effect.

Row | Compound | Potency
1 | CCn1c(=O)cc(SCC(=O)NCCC2=CCCCC2)c2ccccc21 | 14.1 µM (active)
2 | O=c1c2cc3c(=O)n(CC4CCCO4)c(=O)c3cc2c(=O)n1CC1CCCO1 (stereo not given) | 0.316 µM (active)
3 | Cc1c(Cl)c([N+](=O)[O-])nn1CC(=O)NCC1CCCO1 (stereo not given) | inactive
4 | CN(CC(=O)Nc1ccccc1[N+](=O)[O-])Cc1ccc(Br)cc1 | inactive
5 | C=CCOC(=O)C1=C(C)NC(SCC(=O)OCC)=C(C#N)C1c1ccc(C)cc1 (stereo not given) | inactive
6 | CCOc1ccc(/C=N/Nc2nncc(-c3ccccc3)n2)cc1OC | inactive
7 | CCCCNC(=O)N1CCN(S(C)(=O)=O)CC1 | inactive
8 | CCOC(=O)C1=C(CC)OC(N)=C(C#N)C1c1ccc(F)cc1F (stereo not given) | inactive
9 | Cc1ccc(NC(=O)CNCc2ccccn2)cc1S(=O)(=O)N(C)C | inactive
10 | NC(N)=N/N=C/c1ccc(Cl)c([N+](=O)[O-])c1 | inactive
11 | O=C(CSc1ccc(-c2ccco2)nn1)NCc1ccc2c(c1)OCO2 | 3.55 µM (active)
12 | O=C(Nc1ccc(Br)cn1)c1ccc([N+](=O)[O-])o1 | inactive
13 | COc1ccc(Cl)cc1C(=O)NNC(=S)NC1CCCC1 | inactive
14 | O=S(=O)(NCCc1ccc(F)cc1)c1cccc2cccnc12 | inactive
15 | O=C(CN1C(=O)c2ccccc2S1(=O)=O)N1CCc2ccccc21 | inactive
16 | CSc1sc(C(=O)NC(=O)NCc2cccnc2)c(C)c1-c1ccon1 | inactive
17 | Cc1ccc(CCNC(=O)C2CCN(S(=O)(=O)N3CCCC3)CC2)cc1 | 12.6 µM (active)
18 | CS(=O)(=O)N1CCN(C(=O)Cc2ccccc2)CC1 | 8.91 µM (active)
19 | COc1ccccc1CC(NC(C)=O)C(=O)NC1CCN(C(=O)Nc2ccccc2Cl)CC1 (stereo not given) | inactive
20 | CCn1c(CNS(=O)(=O)c2ccc(Cl)cc2)n[nH]c1=S | inactive
21 | O=C(CSc1nc2ccc(Nc3nc(N4CCOCC4)nc(N4CCOCC4)n3)cc2s1)NCc1ccco1 | inactive
22 | O=C(NC(=O)c1cc(OCC(F)(F)F)ccc1OCC(F)(F)F)Nc1ccccc1 | inactive

Row | Compound | Potency
23 | COC(=O)/C(=C1\Oc2ccc(C(C)(C)C)cc2S1)C(F)(F)F | inactive
24 | COC(=O)C1C(=O)NCC1c1ccc(C)cc1 (stereo not given) | inactive
25 | Cc1cccnc1NC(=O)CSc1nnc(COc2ccc(C(C)C)cc2)n1C | inactive
26 | CC(C)Cn1c(CN(Cc2ccccc2)Cc2ccccc2)nc2c1c(=O)n(C)c(=O)n2C | inactive
27 | Oc1ccc(-c2onc3ccc(Cl)cc23)cc1 | 11.2 µM (active)
28 | COc1cccc(CC2(CO)CCCN(CC3=Cc4cc(OC)ccc4OC3)C2)c1 (stereo not given) | inactive
29 | CCC1=C/C(=C\c2ccc3c(c2)OCO3)C(=O)S1 | 28.2 µM (active)
30 | Cc1nnc(SCC(=O)N2c3ccccc3C(C)(c3ccc(Cl)cc3)CC2(C)C)s1 (stereo not given) | inactive
31 | CC(CC(=O)O)C(=O)c1ccc(Cl)c([N+](=O)[O-])c1 (stereo not given) | inactive
32 | O=C(c1cn2ccccc2n1)N1CCc2c([nH]c3ccccc23)C1c1ccccn1 (stereo not given) | inactive
33 | CCCCCc1ccc(-c2ccc(OCC)cc2)nc1 | inactive
34 | Cc1ccccc1-c1n[nH]c(=S)n1/N=C/c1ccc(-c2ccccc2Br)o1 | 14.1 µM (active)
35 | COCC(=O)Nc1nnc(COc2ccccc2)s1 | inactive
36 | COCc1cc(C(C)=O)ccc1OC | inactive
37 | Cc1ccc(-c2csc(-c3cc(C)on3)n2)cc1 | inactive
38 | CCCCC(=O)Nc1ccc2c(c1)OCCO2 | inactive
39 | Cc1cc(NC(=O)COn2nnc3ccccc32)no1 | inactive
40 | COc1ccc(NC(=O)c2ccc(OC)cc2)cc1 | inactive
41 | CCOc1ccc2nc(NC(=O)CSc3nc4c(c(=O)n(C)c(=O)n4C)n3CC)sc2c1 | inactive
42 | COc1ccc(C(=O)Nc2ccc(CN3CCOCC3)cc2)cc1 | inactive
43 | Cc1ccc(NS(=O)(=O)c2cccs2)cc1S(=O)(=O)N1CCCCCC1 | inactive
44 | CCCCn1nc(C(=O)OCC(=O)Nc2sccc2C(N)=O)c2ccccc2c1=O | inactive

Row | Compound | Potency
45 | Cc1cccc(OCc2ccc(C(=O)Nc3ccc(F)cc3)cc2)c1 | inactive
46 | Clc1ccc(-c2ncc3ccccn23)c(Cl)c1 | inactive
47 | C=CS(=O)c1sc(Cl)c(N2CCOCC2)c1[N+](=O)[O-] (stereo not given) | 2 µM (active)
48 | Cc1ccc(S(=O)(=O)NCCC(c2ccccc2)c2ccccc2)cc1C(=O)O | inactive
49 | CCC(C(=O)Nc1ccc(C(C)C)cc1)c1ccccc1 (stereo not given) | inactive
50 | CCCCn1nc(C(=O)Nc2ccc(S(=O)(=O)Nc3ncccn3)cc2)c2ccccc2c1=O | inactive
51 | Cc1cc(OC(=O)c2ccccc2Cl)ccc1N1C(=O)CCC1=O | inactive
52 | O=C1CSC(=S)N1/N=C/c1ccc(O)c([N+](=O)[O-])c1 | 1.26 µM (active)
53 | CNc1nc(Nc2ccc(C)c(Cl)c2)nc(N)c1[N+](=O)[O-] | inactive
54 | COC(=O)c1ccc(NCC(=O)c2ccccc2)cc1 | 11.2 µM (active)
55 | CCCCC/C=C\C/C=C\CCCCCCCCCC(=O)O | inactive
56 | Cc1ccc(N=C2NC(=O)/C(=C/C=C/c3ccco3)S2)cc1C | 7.94 µM (active)
57 | Cc1ccc(Oc2ccc(N)cc2)cc1 | 17.8 µM (active)
58 | CCOC(=O)C(NC(C)=O)C(=O)Nc1ccc(OC)cc1 (stereo not given) | inactive
59 | Cc1cc(NC(=O)CN2C(=O)NC(CCc3ccccc3)C2=O)no1 (stereo not given) | inactive
60 | Cc1ccc(Cc2cnc(NC(=O)/C(C#N)=C/c3ccc(-c4cccc([N+](=O)[O-])c4)o3)s2)cc1 | inactive
61 | CC(C)(O)C#Cc1ncc(C(F)(F)F)cc1Cl | inactive
62 | CC(C)N(Cc1nc(-c2ccc3c(c2)OCO3)no1)CC1CCC(=O)N1 (stereo not given) | inactive
63 | COc1ccc(C2=NN(c3ccccc3)C(c3cccs3)C2)cc1 (stereo not given) | inactive
64 | COc1ccc(CNC(=O)CCn2cccc2)cc1 | inactive
65 | Cc1cc(O)ccc1NC1=CC(=O)CC(C)(C)C1 | inactive
66 | CC(CC(=O)Nc1ccccc1)n1ccnc1 (stereo not given) | inactive

Row | Compound | Potency
67 | CCCCN(C)CCNC(=O)CSCc1ccc(C)cc1 | inactive
68 | Cc1noc(C)c1/C=N/Nc1ccc2ccccc2n1 | inactive
69 | COc1ccccc1Oc1ccc(S(=O)(=O)Nc2cccnc2)cc1 | inactive
70 | Cc1c(C=O)n(C)n(-c2ccccc2)c1=O | inactive
71 | O=C(N/N=C/c1sc(N2CCCCC2)nc1-c1cccs1)c1cccnc1 | 31.6 µM (active)
72 | CCSc1nnc(NC(=O)Cc2ccccc2OC)s1 | inactive
73 | CCOC(=O)N1CCN(C(=S)Nc2ccc(C)cc2C)CC1 | inactive
74 | C=CCO/N=C/C1=C(O)C(C(=O)OC)C(C)(C)CC1=O (stereo not given) | inactive
75 | CCCCNC(=O)C1CCC(CNS(=O)(=O)c2ccc(NC(C)=O)cc2)CC1 (stereo not given) | inactive
76 | CCn1c(CNc2ccc(OC)cc2)nnc1SCC(=O)c1ccc(OC)cc1 | 0.199 µM (active)
77 | COc1ccc(-c2c(C)cc3oc(=O)cc(-c4ccccc4)c3c2C)cc1F | inactive
78 | CCc1ccccc1NC(=O)CN(c1ccc(OC)cc1OC)S(=O)(=O)c1ccccc1[N+](=O)[O-] | inactive
79 | CCc1ccccc1N1C(=O)C2C3CC(=O)C(c4ccccc43)C2C1=O (stereo not given) | inactive
80 | C/C=C/c1ccc(OCC(O)CN2CCCCCCC2)c(OC)c1 (stereo not given) | inactive
81 | COc1ccccc1N1CCN(C(=O)CN(Cc2ccc(Cl)cc2)S(C)(=O)=O)CC1 | inactive
82 | O=[N+]([O-])c1ccc(N2CCSCC2)cc1O | inactive
83 | CC1=C(C(N)=O)C(c2sccc2C)n2nnnc2N1 (stereo not given) | 20 µM (active)
84 | COCCn1c(N)c(N(Cc2ccccc2)C(=O)C2CCCCC2)c(=O)[nH]c1=O | inactive
85 | S=c1[nH]nc(-c2ccccc2)n1/N=C/c1c[nH]c2ccccc12 | inactive
86 | COc1ccc(C(=O)NC(=O)CSc2nnc(-c3ccco3)n2-c2ccccc2)cc1 | 31.6 µM (active)
87 | CN(c1ccc(OCC(=O)OCC(=O)Nc2cccc([N+](=O)[O-])c2)cc1)S(=O)(=O)c1ccc(F)cc1 | inactive
88 | COc1ccccc1N1CCN(CC(=O)NCCc2ccc(S(N)(=O)=O)cc2)CC1 | inactive

Row | Compound | Potency
89 | NC(=O)Cn1nc([N+](=O)[O-])nc1Oc1ccc(Br)cc1 | inactive
90 | CC1CCN(C(=S)NC2CC3CCC2C3)CC1 (stereo not given) | inactive
91 | COc1ccc(C(=O)NNS(=O)(=O)c2ccc(C)cc2)cc1 | inactive
92 | O=C(COc1cccc(F)c1)Oc1ccc(C(=O)c2ccccc2)cc1 | 28.2 µM (active)
93 | CCOC(=O)c1ccc(NC(=O)CSc2nnc(COc3ccccc3OC)n2C)cc1 | inactive
94 | CC(Nc1nc(N2CCCC2)nc2ccccc12)c1ccccc1 (stereo not given) | inactive
95 | O=C(Nc1ccccc1Cc1ccccc1)c1ccc2c(c1)SC1=NS(=O)(=O)CCN12 | 7.94 µM (active)
96 | CS(=O)(=O)N1CCN(c2ccc(C(=O)NC3C4CC5CC(C4)CC3C5)cc2[N+](=O)[O-])CC1 (stereo not given) | 14.1 µM (active)
97 | Cc1n[nH]c(=S)n1/N=C/c1ccc(Br)o1 | inactive
98 | O=C(CN1CCSCC1)N/N=C/c1ccc(F)cc1F | 31.6 µM (active)
99 | COc1ccc(-c2csc(NC(=O)COC(=O)Cc3ccc(Cl)cc3Cl)n2)cc1 | inactive
100 | CCOC(=O)CSC1=N/C(=C/c2ccc(-n3cncn3)cc2)C(=O)N1C(C)=O | inactive
101 | C=CCNc1nc(Nc2ccc(Cl)cc2)nc(OC)n1 | inactive
102 | Oc1cccc(C2c3[nH]c4ccccc4c3CCN2Cc2cnn(-c3ccccc3)c2)c1 (stereo not given) | inactive
103 | Cc1[nH][nH]c(=O)c1C(c1ccc(-c2ccc(Cl)cc2)o1)c1c(C)[nH][nH]c1=O | 22.4 µM (active)
104 | Cc1ccc(NC(=O)N2CCSc3ccccc32)cc1 | inactive
105 | COC(=O)CNC(=O)C(CCSC)NC(C)=O (stereo not given) (Ac-[ξM]-Gly-OMe) | inactive
106 | CS(=O)(=O)N(CC(=O)N/N=C/c1ccccn1)c1ccc(Oc2ccccc2)cc1 | inactive
107 | Fc1cccc2ncnc(OCc3ccccc3)c12 | inactive
108 | Cc1cccc(C)c1NC(=O)CCCSc1nnc(-c2ccco2)n1-c1ccccc1 | 25.1 µM (active)
109 | COc1ccc(-c2cc(C(=O)NCCCn3ccnc3)no2)cc1 | inactive
110 | CN(C)/N=C/c1cn(-c2ccccc2)nc1-c1cccnc1 | inactive
